The nature of test [1]: resazurin metabolic signal in HepG2 cells – cell-based, resazurin fluorescence, 24 h, PK04 Diversity Set, profiling panel (AID 1172). Further: test concentration not given here. The settings on record: HepG2 viability, higher = more signal.
Test [2] can be described thus: budding yeast growth changes without added modifier – OD600, strain BY4716, 24 h, basal condition, primary screen (AID 1173). The settings on record: S. cerevisiae BY4716 growth, OD600, 24 h; higher = more signal, called active from +8 up or from −8 down.
A short description of test [3]: viability profiling in MM1S myeloma cells – cell-based, resazurin fluorescence, basal, 24 h, PK04 Diversity Set, profiling panel (AID 1174).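 Further: MM1S multiple myeloma cell line; test concentration not given here.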 The settings on record: higher = more signal, called active from +8 up or from −8 down. In general terms: Resazurin is reduced to fluorescent resorufin, in cell work by metabolically active cells.
Test [4] deals with Dihydroorotate dehydrogenase (quinone), mitochondrial (Plasmodium falciparum (isolate 3D7)) (UniProt Q08210). As to the kind of experiment: inhibition of P. falciparum DHODH – biochemical, C-terminal His tag, absorbance 600 nm, primary screen (AID 1175).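 Further: recombinant parasite enzyme with a five histidine tag at its C terminus; test concentration not given here.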 The following applies: PfDHODH enzyme, DCIP absorbance 600 nm; higher = more signal, called active from +8 up or from −8 down.
Dihydroorotate dehydrogenase (quinone), mitochondrial (Plasmodium falciparum (isolate 3D7)), sequence (Q08210 whole entry, looked up): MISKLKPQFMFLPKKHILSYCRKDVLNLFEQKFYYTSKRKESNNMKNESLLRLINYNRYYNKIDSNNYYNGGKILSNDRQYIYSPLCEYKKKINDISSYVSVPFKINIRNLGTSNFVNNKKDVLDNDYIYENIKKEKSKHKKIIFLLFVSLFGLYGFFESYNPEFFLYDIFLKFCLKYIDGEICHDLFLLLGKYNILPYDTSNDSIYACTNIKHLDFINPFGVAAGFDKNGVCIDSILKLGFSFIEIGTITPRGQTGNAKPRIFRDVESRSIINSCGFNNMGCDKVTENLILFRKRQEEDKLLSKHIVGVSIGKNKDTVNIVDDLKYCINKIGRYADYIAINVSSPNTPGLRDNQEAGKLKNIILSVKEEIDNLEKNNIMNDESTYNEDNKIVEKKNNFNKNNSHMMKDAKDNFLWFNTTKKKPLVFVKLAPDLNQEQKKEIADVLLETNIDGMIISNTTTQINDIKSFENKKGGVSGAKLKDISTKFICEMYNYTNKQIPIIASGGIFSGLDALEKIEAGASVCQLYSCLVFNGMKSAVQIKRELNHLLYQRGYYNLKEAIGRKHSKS

The nature of test [5]: inhibition of PAO1 biofilm formation – strain PAO1, LB-PBS medium, absorbance 600 nm, primary screen (AID 1176). Further: test concentration not given here. The settings on record: P. aeruginosa PAO1 growth/biofilm, A600, 12 h; higher = more signal.
The nature of test [6]: growth modulation of vineyard yeast isolate – strain RM11-1a, OD600, basal, 24 h, primary screen (AID 1177).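 Further: cultures grown under basal conditions with no added stressor; test concentration not given here.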 The following applies: S. cerevisiae RM11-1a growth, OD600, 24 h; higher = more signal, called active from +8 up or from −8 down.
A short description of test [7]: growth of efflux-deficient E. coli DRC39 – strain DRC39, OD650, 24 h, E. coli filamentation inducers, primary screen (AID 1178).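 Further: growth measured as culture turbidity by optical density at 650 nm; test concentration not given here.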 The settings on record: E. coli DRC39 acrAB, higher = more signal, called active from +8 up or from −8 down.
The nature of test [8]: growth of efflux-deficient E. coli DRC39 – strain DRC39, OD650, 48 h, E. coli filamentation inducers, primary screen (AID 1179).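 Further: screen aims at cell division blockers that make cells filament.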 The settings on record: E. coli DRC39 delta-acrAB growth, higher = more signal, called active from +8 up or from −8 down.
The nature of test [9]: viability profiling in RPMI8226 myeloma cells – cell-based, resazurin fluorescence, basal, 24 h, PK04 Diversity Set, profiling panel (AID 1180).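 Further: RPMI8826 multiple myeloma cell line at 5000 cells per well; test concentration not given here.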 The settings on record: higher = more signal.
Test [10] deals with E3 ubiquitin-protein ligase XIAP (Homo sapiens) (UniProt P98170). As to the kind of experiment: small molecules binding XIAP protein – biophysical, small-molecule microarray, fluorescence 635 nm, primary screen (AID 1181).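 Further: score merges 667 nm emission and signal to noise over triplicate slides.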 The following applies: higher = more signal.
E3 ubiquitin-protein ligase XIAP (Homo sapiens), sequence (P98170 whole entry, looked up): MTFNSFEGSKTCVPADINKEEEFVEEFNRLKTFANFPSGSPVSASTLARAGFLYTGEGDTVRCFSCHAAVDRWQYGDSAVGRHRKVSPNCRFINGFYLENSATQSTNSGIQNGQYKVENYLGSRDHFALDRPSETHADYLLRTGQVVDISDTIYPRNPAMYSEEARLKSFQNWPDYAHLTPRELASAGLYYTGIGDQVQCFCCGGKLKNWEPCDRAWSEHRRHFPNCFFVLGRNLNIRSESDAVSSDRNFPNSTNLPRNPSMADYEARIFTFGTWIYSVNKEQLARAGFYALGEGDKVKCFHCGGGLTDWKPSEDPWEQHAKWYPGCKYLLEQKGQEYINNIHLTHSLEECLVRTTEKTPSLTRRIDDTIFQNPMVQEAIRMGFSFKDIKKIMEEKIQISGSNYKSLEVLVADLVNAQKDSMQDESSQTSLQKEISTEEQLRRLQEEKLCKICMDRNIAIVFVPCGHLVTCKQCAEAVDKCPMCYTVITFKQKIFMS

For twelve compounds, z-score and composite z-score results are on record in PubChem BioAssay.

Active and inactive are the calls of the source. Unless noted, how the calls were made is not given here.

As for `CCCNC(=O)[C@@H]1c2ccccc2C(=O)N(c2ccc(C)cn2)[C@H]1c1ccc(CO)cc1`, the z-score was 0.306 in test [1]; 0.325 (inactive) in [2]; -0.472 (inactive) in [3]; 0.388 (inactive) in [5]; -0.826 (inactive) in test [6]; 0.232 (inactive) in test [7]. For the same compound, the z-score in test [8] is 0.0239 (inactive); in test [9], -0.682. Moreover, the composite z-score was -0.165 (inactive) in [4] and -0.165 in test [10].

Consider `O=C1C2C=CC(C(O)c3ccc([N+](=O)[O-])cc3)N(Nc3ccc([N+](=O)[O-])cc3)C2C(=O)N1c1ccccc1` (stereo not given), for which the z-score in test [1] was -0.686; in test [2], 1.61 (inactive); in [3] it was -0.858 (inactive); in [5], 1.64 (inactive); in [6], 1.44 (inactive); in [7], -1.3 (inactive). In addition, the z-score is -1.09 (inactive) in test [8] and -0.823 in [9]. Besides, the composite z-score in [4] is 1.2 (inactive); in test [10], 0.23.

On to `C=CCNC(=O)[C@H]1[C@@H]2C(=O)O[C@@H](c3ccccc3)[C@@H](c3ccccc3)N2[C@@H](c2ccc(O)cc2)[C@]12C(=O)N(C(=O)OCCOC)c1ccc(C#CC3=CCCCC3)cc12`, for which the z-score in test [1] is 0.467; in [2] it was 0.107 (inactive); in test [3] it was -0.61 (inactive); in test [5], 0.858 (inactive); in [6], 1.01 (inactive); in test [7] it was -0.925 (inactive). Also, the z-score in [8] is -0.723 (inactive); in [9], -0.205. Besides, the composite z-score in test [4] was -0.629 (inactive); in test [10] it was 0.22.

In the case of `CC(=O)OC[C@H]1O[C@@H](ON=C(C)CCN2CCc3nc(-c4ccccc4)c(-c4ccccc4)cc3C2)[C@H](OC(C)=O)[C@@H](OC(C)=O)[C@@H]1OC(C)=O`, the z-score in [1] was -0.182; in test [2], -0.909 (inactive); in test [3], -0.653 (inactive); in [5] it was 0.0039 (inactive); in [6] it was -0.127 (inactive); in [7], -1.11 (inactive). Further, the z-score in test [8] is -2.14 (inactive); in [9], -0.323. The composite z-score is -0.24 (inactive) in test [4] and 0.0819 in test [10].

For the compound `CO[C@@H]1COC(=O)CCC[C@@H](C)[C@H](OC)COC(=O)[C@H](Cc2ccccc2)NC(=O)CC=C[C@H]1C`, the z-score in [1] was 0.229; in test [2] it was -0.987 (inactive); in test [3], -0.15 (inactive); in test [5] it was -0.291 (inactive); in test [6], 0.926 (inactive); in [7] it was 0.024 (inactive). The values for the z-score in test [8] and in [9] were 0.407 (inactive) and 1.05, respectively. Also, the composite z-score was 0.615 (inactive) in [4] and 0.0155 in [10].

`O=C1[C@H]2[C@H]3[C@H](O)[C@H](O)CC(=NOC[C@@H](O)COCc4ccco4)[C@H]3CC[C@H]2C(=O)N1Cc1ccc2c(c1)OCO2`: the z-score was 0.102 in test [1]; 0.684 (inactive) in [2]; -0.293 (inactive) in test [3]; -0.85 (inactive) in [5]; 0.0885 (inactive) in test [6]; 0.786 (inactive) in [7]. The z-score was 1.11 (inactive) in test [8] and 0.263 in test [9]. Further, the results for the composite z-score in [4] and in [10] were -0.566 (inactive) and 0.0049, respectively.

As to `CC(C)[Si]1(C(C)C)O[C@@H](c2ccccc2)c2cc(C3CC3)nc(-c3ccccc3)c21`, the z-score was 0.972 in [1]; 0.0055 (inactive) in test [2]; 0.656 (inactive) in test [3]; 0.632 (inactive) in test [5]; -0.403 (inactive) in test [6]; -0.281 (inactive) in test [7]. Moreover, the z-score in test [8] is -0.785 (inactive); in [9] it was 0.21. Besides, the composite z-score was 0.45 (inactive) in [4] and 0.0785 in test [10].

As for `COC(=O)[C@@H]1CC[C@H](C)[C@@H](c2ccc(C)cc2)N1C(=O)c1ccc(C=NOC[C@@H](O)COCc2ccco2)cc1`, the z-score in [1] was -0.609; in test [2] it was -0.346 (inactive); in [3] it was -1.06 (inactive); in test [5] it was 0.147 (inactive); in test [6], 0.0787 (inactive); in test [7] it was 0.462 (inactive). Besides, the figures for the z-score in [8] and in test [9] were 0.663 (inactive) and -1.49, respectively. Besides, the composite z-score in [4] is 0.13 (inactive); in [10], -0.0891.

On to `CN1C(=O)[C@@]2(CCC(=O)OC(C)(C)C)N=C(c3ccc(OCCCO)cc3)O[C@H]2c2ccccc21`, for which the z-score in test [1] was 0.761; in test [2], -1.04 (inactive); in test [3], -1.82 (inactive); in [5], 0.0279 (inactive); in test [6], -0.177 (inactive); in test [7], 1.2 (inactive). The values for the z-score in test [8] and in [9] were 0.767 (inactive) and -1.99, respectively. In addition, the values for the composite z-score in [4] and in test [10] were -0.281 (inactive) and 0.169, respectively.

For the compound `CN(C)CCCNC(=O)[C@@H]1c2ccccc2C(=O)N(Cc2cc(F)cc(C(F)(F)F)c2)[C@H]1c1ccc(CO)cc1`, the z-score in [1] is 0.0356; in [2] it was -0.473 (inactive); in test [3], -0.62 (inactive); in test [5], 0.348 (inactive); in [6] it was 0.0333 (inactive); in test [7], -0.0392 (inactive). Further, the z-score in test [8] is -0.578 (inactive); in test [9], -0.359. The composite z-score in test [4] is 0.0999 (inactive); in test [10], -0.0172.

As to `O=C1O[C@@H](c2ccccc2)[C@@H](c2ccccc2)N2[C@@H](c3ccc(O)cc3)[C@]3(C(=O)Nc4ccccc43)[C@@H](C(=O)O)[C@H]12`, the z-score in test [1] is -0.253; in test [2] it was -0.922 (inactive); in [3] it was -0.14 (inactive); in test [5], 0.697 (inactive); in test [6] it was -0.472 (inactive); in [7] it was -0.0134 (inactive). In addition, the z-score in [8] is -0.831 (inactive); in test [9] it was 0.393. In addition, the composite z-score in test [4] is -1.42 (inactive); in test [10], 0.125.

Regarding `O=C1[C@H]2[C@H]3[C@H](O)[C@H](O)CC(=NOC[C@@H](O)COCc4ccco4)[C@@H]3CC[C@H]2C(=O)N1c1ccc(F)cc1F`, the z-score is 0.883 in test [1]; -0.374 (inactive) in test [2]; 0.995 (inactive) in test [3]; -1.45 (inactive) in [5]; -0.247 (inactive) in [6]; 0.0718 (inactive) in test [7]. Besides, the z-score in [8] is 0.264 (inactive); in test [9], 1.15. The composite z-score in test [4] is -0.564 (inactive); in test [10], -0.37.
